Among the data in PubChem BioAssay (Tox21) are Potency, activity change, positive = activation and outcome values, retold here.

A short description of experiment [1]: qHTS assay to identify small molecule antagonists of the estrogen related receptor (ERR) signaling pathway from Tox21 library - cell viability counter screen (AID 1224834). Also: nearly all actives have a fitted effect of over 30% in size. Also: potency is read from the fitted curve at half-maximal effect. A digest of the protocol:
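ERR reporter cells were plated 6 h before compound addition, then exposed to test compounds in DMSO for 17.5 h at 37 C. Viability was read as CellTiter-Fluor fluorescence after a 30-minute incubation at 37 C.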

Experiment [2] addresses Luciferin 4-monooxygenase (Photinus pyralis) (UniProt P08659). Description: qHTS assay to identify small molecule inhibitors of firefly luciferase (AID 1224835). Also: nearly all actives have a fitted effect of over 25% in size. Also: potency is read from the fitted curve at half-maximal effect. A digest of the protocol:
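Inhibition of purified Photinus luciferase is measured by luminescence. Substrate levels (D-luciferin, ATP) sit at their KM values. Each compound is tested in a concentration series.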

The nature of experiment [3]: qHTS assay to identify small molecule agonists of the constitutive androstane receptor (CAR) signaling pathway - cell viability counter screen (AID 1224836). Also: nearly all actives have a fitted effect of over 45% in size. Also: potency is read from the fitted curve at half-maximal effect. A digest of the protocol: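 Viability read-out: CellTiter-Fluor fluorescence after 23 h compound exposure at 37 C/5% CO2 in double-stable HepG2-CYP2B6-hCAR cells, with PK11195 present at 0.75 uM final; compounds tested in 15-point titration.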

A short description of experiment [4]: qHTS assay to identify small molecule antagonists of the constitutive androstane receptor (CAR) signaling pathway - cell viability counter screen (AID 1224837). Also: nearly all actives have a fitted effect of over 45% in size. Also: potency is read from the fitted curve at half-maximal effect. The method, boiled down: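 HepG2 cells stably expressing hCAR and a CYP2B6-2.2kb reporter were plated and pre-incubated 4 hr at 37 C/5% CO2, then given compounds at 15 concentrations plus 50 nM CITCO (final). After 23 hr, viability was read by CellTiter-Fluor fluorescence.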
(In qHTS, concentration-response curves come from the screen itself.)

Experiment [5] addresses Nuclear receptor subfamily 1 group I member 3 (Homo sapiens) (UniProt Q14994). The experiment is described as follows: qHTS assay to identify small molecule antagonists of the constitutive androstane receptor (CAR) signaling pathway (AID 1224838). Also: nearly all actives have a fitted effect of over 40% in size. The method, boiled down: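 HepG2 cells stably co-transfected with hCAR and a CYP2B6-2.2kb luciferase reporter were seeded 4 h before compound addition at 15 concentrations. Cells were stimulated with 50 nM CITCO (final) for 24 h at 37 C; luciferase luminescence was then read.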

For experiment [6] the target is unchanged. Description: qHTS assay to identify small molecule agonists of the constitutive androstane receptor (CAR) signaling pathway (AID 1224839). Also: nearly all actives have a fitted effect of over 15% in size. Also: potency is read from the fitted curve at half-maximal effect. A digest of the protocol:
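Luminescence read-out (ONE-Glo, 30 min, room temperature) from double-stable HepG2-CYP2B6-hCAR cells exposed 24 h to 15-point compound series in presence of 0.75 uM PK11195 final.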

Experiment [7] concerns the target Thyrotropin receptor (Homo sapiens) (UniProt P16473). The experiment is described as follows: qHTS assay to identify small molecule agonists of the thyroid stimulating hormone receptor (TSHR) signaling pathway (AID 1224843; calls by dose curve; also: nearly all actives have a fitted effect of over 45% in size). A digest of the protocol:
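Screening of the Tox21 10K collection used HEK293 cells engineered with TSHR at 800 cells per well. After a 30-min room-temperature compound exposure, HTRF cAMP reagents were added and fluorescence recorded 1 h later.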

Experiment [8] can be described thus: qHTS assay to identify small molecule agonists of H2AX (AID 1224845; active = well fitted activation curve with a large enough effect in the signal ratio in the repeat runs, not every such curve was filed as active; the % refers to the signal ratio). A digest of the protocol:
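Phospho-H2AX Ser139 measured by HTRF (ex 320 nm; em 665 and 620 nm) after 24 hr antibody incubation. Compounds, 15 concentrations, 0.76% DMSO, were applied to CHO-K1 cells for 3hr at 37C before lysis.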

The nature of experiment [9]: qHTS assay to identify small molecule agonists of H2AX - cell viability counter screen (AID 1224847; calls by dose curve; also: nearly all actives have a fitted effect of over 30% in size; also: potency is read from the fitted curve at half-maximal effect). The method, boiled down: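 CHO-K1 wt, 1000 cells/well, o/n 37C; cpds 15 conc, 3 h 37C, 0.76% DMSO; CellTiter-Glo, 30 min RT, luminescence.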
A short description of experiment [10]: qHTS RealTime-Glo MT Cell Viability Assay in HEK293 cells - 32 hour (AID 1224868). Also: nearly all actives have a fitted effect of over 50% in size. Also: potency is read from the fitted curve at half-maximal effect. A digest of the protocol: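 HEK293 cells were seeded at 600 cells/well together with NanoLuc luciferase and cell-permeant prosubstrate, preincubated 5 h at 37 C/5% CO2, then given compound in DMSO by pintool. Luminescence from viable-cell prosubstrate reduction was read repeatedly over 40 h.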

Experiment [11] is described as follows: A CellTox Green Cytotoxicity Assay to monitor cytotoxicity in HEK293 cells - 0 hour (AID 1224869). Also: nearly all actives have a fitted effect of over 50% in size. The method, boiled down:
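HEK293 cells premixed with CellTox Green dye were seeded at 600 cells/well and left 5 h at 37 C/5% CO2 before pin transfer of 23 nL compound in DMSO. Fluorescence from dye bound to dead-cell DNA was read during 40 h treatment.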

Experiment [12] in a line: qHTS RealTime-Glo MT Cell Viability Assay in HepG2 cells - 40 hour (AID 1224870). Also: nearly all actives have a fitted effect of over 50% in size. The method, boiled down:
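Real-time viability: cells seeded at 600 per well together with NanoLuc and cell-permeant prosubstrate, compounds added after 5 h incubation. Luminescence tracked at 0, 8, 16, 24, 32 and 40 h of exposure.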

The nature of experiment [13]: qHTS assay to identify small molecule antagonists of the estrogen related receptor signaling pathway with the pleiotropic PPARgamma coactivator (PGC) from Tox21 10K library - cell viability counter screen (AID 1224840; active = well fitted cell-killing curve with a large enough effect in the repeat runs, not every such curve was filed as active; also: nearly all actives have a fitted effect of over 40% in size; also: potency is read from the fitted curve at half-maximal effect). A digest of the protocol:
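PGC/ERR cells were seeded at 2,000 cells/well and left 6 hours at 37 C/5% CO2 before pin-tool addition of compounds in DMSO. After 17.5 hours at 37 C, CellTiter-Fluor was added and fluorescence read 30 minutes later.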

A short description of experiment [14]: qHTS assay to identify small molecule antagonists of the estrogen related receptor signaling pathway with the pleiotropic PPARgamma coactivator (PGC) from Tox21 10K library (AID 1224841; call rule not given here; also: actives are mostly falling curves and most rising ones were filed inactive; nearly all actives have a fitted effect of over 50% in size; also: potency is read from the fitted curve at half-maximal effect). The method, boiled down: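 PGC/ERR reporter cells were seeded at 2,000 cells/well and held 6 hours at 37 C/5% CO2 before pin-tool addition of compounds in DMSO. After 18 hours at 37 C, One-Glo was added and luminescence read after 30 minutes at room temperature.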

A short description of experiment [15]: qHTS assay to identify small molecule agonists of the estrogen related receptor signaling pathway with the pleiotropic PPARgamma coactivator (PGC) from Tox21 10K library (AID 1224842). Also: nearly all actives have a fitted effect of over 15% in size. A digest of the protocol: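 Luminescence from One-Glo (30 min, room temperature) measured after PGC/ERR cells had 18 h at 37 C with pinned compound (23 nL in DMSO). Cells had been seeded at 2,000 per well and pre-incubated 6 h.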

A short description of experiment [16]: qHTS assay to identify small molecule agonists of the hypoxia (HIF-1) signaling pathway - cell viability counter screen (AID 1224844; calls by dose curve; also: nearly all actives have a fitted effect of over 50% in size). A digest of the protocol:
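HRE-bla ME-180 cells in medium with 0.5% dialyzed FBS were preincubated 5 hrs at 37C, exposed to compounds for 17 hrs, then viability was read as CellTiter-Glo luminescence after 30 min at room temperature, in the reporter wells.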

A short description of experiment [17]: qHTS assay to identify small molecule antagonists of the estrogen related receptor (ERR) signaling pathway from Tox21 library (AID 1224848). Also: nearly all actives have a fitted effect of over 50% in size. Also: potency is read from the fitted curve at half-maximal effect. A digest of the protocol:
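Antagonist-mode screen of the Tox21 10K library in an NTP-provided ERR reporter cell line; 18 h compound exposure at 37 C, luminescence measured with ONE-Glo.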

Experiment [18] in a line: qHTS assay to identify small molecule agonists of the estrogen related receptor (ERR) signaling pathway from Tox21 library (AID 1224849; calls by dose curve; also: nearly all actives have a fitted effect of over 15% in size). The following applies: ERR reporter cell line, ONE-Glo luciferase, 18 h; at 92.4 µM (top of the series) unless noted. The method, boiled down: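 ERR reporter cell line (NTP) seeded, rested 6 h at 37 C/5% CO2, then pinned with Tox21 compounds in DMSO. After 18 h at 37 C, ONE-Glo luciferase luminescence was read following 30 min at room temperature.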

Experiment [19] can be described thus: qHTS RealTime-Glo MT Cell Viability Assay in HepG2 cells - 24 hour (AID 1224867). Also: nearly all actives have a fitted effect of over 50% in size. A digest of the protocol:
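HepG2 cells were seeded at 600 cells/well together with NanoLuc luciferase and a cell-permeant prosubstrate, preincubated 5 h at 37 C/5% CO2, then pin-dosed with compounds in DMSO. Nonlytic luminescence from viable cells was read at each time point.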

The nature of experiment [20]: qHTS assay to identify small molecule agonists of the hypoxia (HIF-1) signaling pathway (AID 1224846; active = well fitted activation curve with a large enough effect in the signal ratio in the repeat runs, not every such curve was filed as active; the % refers to the signal ratio). The method, boiled down:
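HRE-bla ME-180 cells (beta-lactamase reporter under hypoxia response element) were plated at 2,000 cells/well in medium with 0.5% dialyzed FBS, rested 5 hrs, then given compounds in DMSO for 17 hrs at 37C, 5% CO2. Reporter induction was read with CCF4-AM FRET substrate.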

The structures appear in SMILES notation. A number with no mark means an inactive call. Results filed as inconclusive are left out. Calls of active or inactive are those of the source. Unless noted, calls follow the shape of the dose curve; as a rule, active = well fitted curve in the direction sought with a large enough effect in the repeat runs; inconclusive = weak or mixed curves; inactive = no such curve, though single readings can be large; an effect the other way counts as inactive or inconclusive.
% is scaled to controls: 0 for no effect and ±100 for the full control effect.

Chain of Thyrotropin receptor (Homo sapiens) (P16473 whole entry, looked up): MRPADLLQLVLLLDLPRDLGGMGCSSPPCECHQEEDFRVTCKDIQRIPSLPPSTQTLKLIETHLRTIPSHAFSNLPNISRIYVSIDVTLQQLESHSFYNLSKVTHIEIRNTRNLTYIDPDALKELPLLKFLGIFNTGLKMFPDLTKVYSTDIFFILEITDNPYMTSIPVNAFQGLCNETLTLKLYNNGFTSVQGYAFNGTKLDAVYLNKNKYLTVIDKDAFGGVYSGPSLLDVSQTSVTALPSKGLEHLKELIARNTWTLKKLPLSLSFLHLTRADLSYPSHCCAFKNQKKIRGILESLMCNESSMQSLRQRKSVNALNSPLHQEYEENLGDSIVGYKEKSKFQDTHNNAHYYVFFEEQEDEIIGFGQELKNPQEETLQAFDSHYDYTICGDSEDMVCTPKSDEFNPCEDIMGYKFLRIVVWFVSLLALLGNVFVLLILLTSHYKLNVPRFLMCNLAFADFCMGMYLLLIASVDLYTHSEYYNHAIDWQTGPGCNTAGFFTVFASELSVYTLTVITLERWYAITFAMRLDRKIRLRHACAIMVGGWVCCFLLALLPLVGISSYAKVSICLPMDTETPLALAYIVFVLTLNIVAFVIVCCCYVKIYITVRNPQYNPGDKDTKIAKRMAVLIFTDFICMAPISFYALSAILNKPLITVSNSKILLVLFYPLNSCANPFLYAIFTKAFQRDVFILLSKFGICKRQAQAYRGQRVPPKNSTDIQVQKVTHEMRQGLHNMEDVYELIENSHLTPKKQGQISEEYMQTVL
Chain of Nuclear receptor subfamily 1 group I member 3 (Homo sapiens) (Q14994 whole entry, looked up): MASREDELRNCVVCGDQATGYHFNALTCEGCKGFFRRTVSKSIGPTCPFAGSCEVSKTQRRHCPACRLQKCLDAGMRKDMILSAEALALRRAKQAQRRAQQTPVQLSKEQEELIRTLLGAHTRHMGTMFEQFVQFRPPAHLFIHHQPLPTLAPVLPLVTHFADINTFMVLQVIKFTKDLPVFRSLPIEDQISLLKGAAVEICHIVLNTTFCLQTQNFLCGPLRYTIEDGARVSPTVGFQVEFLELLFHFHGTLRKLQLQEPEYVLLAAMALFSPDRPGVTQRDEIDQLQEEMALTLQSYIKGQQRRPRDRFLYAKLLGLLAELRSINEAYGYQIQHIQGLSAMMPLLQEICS
Chain of Luciferin 4-monooxygenase (Photinus pyralis) (P08659 whole entry, looked up): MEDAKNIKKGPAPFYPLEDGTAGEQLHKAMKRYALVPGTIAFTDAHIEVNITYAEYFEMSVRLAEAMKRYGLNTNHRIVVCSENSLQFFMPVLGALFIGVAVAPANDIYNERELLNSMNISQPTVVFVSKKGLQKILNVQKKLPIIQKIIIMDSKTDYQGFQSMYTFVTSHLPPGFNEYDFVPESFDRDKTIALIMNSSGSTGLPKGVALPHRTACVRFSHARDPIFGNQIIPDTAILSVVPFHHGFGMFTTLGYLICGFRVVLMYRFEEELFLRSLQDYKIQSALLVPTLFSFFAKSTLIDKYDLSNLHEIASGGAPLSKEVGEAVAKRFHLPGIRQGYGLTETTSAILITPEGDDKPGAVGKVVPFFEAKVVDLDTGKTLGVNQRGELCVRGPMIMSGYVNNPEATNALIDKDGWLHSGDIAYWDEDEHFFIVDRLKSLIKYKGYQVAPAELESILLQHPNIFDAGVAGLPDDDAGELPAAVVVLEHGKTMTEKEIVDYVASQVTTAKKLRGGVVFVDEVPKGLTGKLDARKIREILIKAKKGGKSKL

Turning to `CCOC(=O)c1ccccc1C`, the Potency result in [1], in experiment [2], in [3], in experiment [4], in experiment [5] and in [6] was “inactive” throughout. Moreover, the Potency result in experiment [7], in experiment [8], in [9], in experiment [10], in experiment [11] and in experiment [12] was “inactive” throughout.

Regarding `CC(C)(C)CC(C)(C)c1ccc(OCCO)cc1`, the Potency in experiment [1] was 48.3 µM (active); in [3], 48.3 µM (active); in experiment [4] it was 43 µM (active); in experiment [13], 54.2 µM (active); in experiment [14], 19.2 µM (active); in experiment [9] it was 100 µM (active). Besides, the Potency in [17] was 3.83 µM (active); in [10] it was 5.46 µM (active). In addition, the Potency entry in experiment [2], in experiment [15], in experiment [16], in experiment [8], in experiment [19] and in experiment [11] was “inactive” each time. Also, in experiment [12], the Potency entry was “inactive”. Moreover, the activity change, positive = activation in [18] is -58.8%.

As for `Cc1ccc(Nc2nccc(N(C)c3ccc4c(C)n(C)nc4c3)n2)cc1S(N)(=O)=O`, the Potency was 29.8 µM (active) in experiment [1]; 30.9 µM (active) in [2]; 4.73 µM (active) in experiment [6]; 23.7 µM (active) in experiment [14]; 11.9 µM (active) in experiment [17]; 1.2 µM (active) in [10]. The Potency result in experiment [3], in [4], in experiment [5], in experiment [15], in [16] and in [8] was “inactive” throughout. Also, the Potency entry in experiment [9], in [19], in experiment [11] and in [12] was “inactive” throughout. Besides, the compound was called inactive in [20]. In addition, the activity change, positive = activation in [18] was -54.4% [at 42.5 µM].

On to `O=C(O)Cc1ccc(-c2ccccc2)cc1`, for which the Potency entry in experiment [1], in [2], in [3], in experiment [4], in experiment [5] and in experiment [6] was “inactive” throughout. In addition, the Potency entry in [14], in experiment [15], in experiment [7], in [16], in [8] and in experiment [9] was “inactive” in each case. In addition, the Potency entry in experiment [17], in experiment [19], in [10], in experiment [11] and in [12] was “inactive” in each case. Besides, the activity change, positive = activation in experiment [18] is 1.1% [at 42.5 µM].

On to `CC(C)CCCCCOC(=O)CCCCC(=O)OCCCCCC(C)C`, for which the Potency entry in experiment [1], in experiment [2], in experiment [3], in experiment [4], in experiment [5] and in experiment [6] was “inactive” each time. For the same compound, the Potency result in experiment [14], in [15], in experiment [16], in [8], in [9] and in [17] was “inactive” each time. In addition, the Potency entry in experiment [19], in experiment [10], in experiment [11] and in [12] was “inactive” each time. For the same compound, the call in experiment [20] was inactive. For the same compound, the activity change, positive = activation in [18] was -6.86%.

Consider `O=C1NCCN1`, for which the Potency result in experiment [1], in experiment [2], in experiment [3], in [4], in experiment [13] and in experiment [14] was “inactive” each time. Further, the Potency entry in experiment [15], in experiment [7], in [16], in experiment [8], in experiment [9] and in experiment [17] was “inactive” in each case. Besides, the Potency result in [19], in experiment [10], in [11] and in experiment [12] was “inactive” throughout. The result in [20] was inactive. In experiment [18], the activity change, positive = activation is 2.98%.

Take `CCC(C)=O`: the Potency entry in [1], in experiment [2], in experiment [3], in experiment [4], in [13] and in experiment [14] was “inactive” each time. The Potency result in [15], in experiment [16], in experiment [9], in experiment [17], in experiment [19] and in [10] was “inactive” in each case. Besides, the Potency result in [11] and in [12] was “inactive” throughout. In addition, in experiment [20], the compound was classed as inactive.

Take `CC(=O)Oc1ccc(C(=C2CCCCC2)c2ccc(OC(C)=O)cc2)cc1`: the Potency result in [1], in [2], in [3], in experiment [4], in experiment [5] and in experiment [13] was “inactive” throughout. Further, the Potency entry in experiment [7], in experiment [16], in [8], in experiment [9], in [19] and in experiment [10] was “inactive” each time. Also, the Potency entry in experiment [11] and in experiment [12] was “inactive” in each case. Further, in experiment [20], the outcome was inactive.
